Molecules are shown by their SMILES. ± gives the standard deviation of the averaged measurements.

Data on 13 compounds can be found in the supplement of paper PMC11628255, “Interference of metal ions on the bioluminescent signal of firefly, Renilla, and NanoLuc luciferases in high-throughput screening assays” (Frontiers in Chemistry, 2024).

In experiment [1] the test system is Renilla luciferase (RLuc). Kind of experiment: residual bioluminescent signal relative to negative (DMSO) control; higher = less interference (more residual luciferase signal). The method, boiled down:
(§1)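 Metal salts in water were tested at 0.01, 1 and 5 mM final against purified firefly, NanoLuc or Renilla luciferase, with a 10 min room-temperature pre-incubation and a luminescence read 10 min after substrate addition. Each value of residual signal is a well's luminescence as a percentage of the plate's mean vehicle-only signal.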

In experiment [2] the test system is NanoLuc luciferase (NLuc). The experiment is described as above. Summed up:
as §1

Where [3] appears, read: metal salt concentration 0.01 mM, HEPES conditions (100 mM HEPES, 0.05% BSA, 0.3 M sodium ascorbate, pH 7.5).
The mark [4] stands for this setting: metal salt concentration 0.01 mM, screening conditions (50 mM Tris-HCl, […] KH2PO4, […] NaCl, 0.25 mM EDTA, 0.1% BSA, 0.3 M sodium ascorbate, pH 7.4).
Setting [5] is: metal salt concentration 1 mM, HEPES conditions (100 mM HEPES, 0.05% BSA, 0.3 M sodium ascorbate, pH 7.5).
The mark [6] stands for this setting: metal salt concentration 1 mM, screening conditions (50 mM Tris-HCl, […] KH2PO4, […] NaCl, 0.25 mM EDTA, 0.1% BSA, 0.3 M sodium ascorbate, pH 7.4).
Where [7] appears, read: metal salt concentration 5 mM, HEPES conditions (100 mM HEPES, 0.05% BSA, 0.3 M sodium ascorbate, pH 7.5).
[8] abbreviates: metal salt concentration 5 mM, screening conditions (50 mM Tris-HCl, […] KH2PO4, […] NaCl, 0.25 mM EDTA, 0.1% BSA, 0.3 M sodium ascorbate, pH 7.4).
[9] abbreviates: metal salt concentration 0.01 mM, HEPES conditions (100 mM HEPES, 0.1% BSA, pH 7.5).
Setting [10] is: metal salt concentration 0.01 mM, screening conditions (PBS, 0.1% BSA, pH 7.4).
[11] abbreviates: metal salt concentration 1 mM, HEPES conditions (100 mM HEPES, 0.1% BSA, pH 7.5).
Where [12] appears, read: metal salt concentration 1 mM, screening conditions (PBS, 0.1% BSA, pH 7.4).
Where [13] appears, read: metal salt concentration 5 mM, HEPES conditions (100 mM HEPES, 0.1% BSA, pH 7.5).
Setting [14] is: metal salt concentration 5 mM, screening conditions (PBS, 0.1% BSA, pH 7.4).

In the case of `O=[N+]([O-])[O-].O=[N+]([O-])[O-].[Pb+2]` [lead(II) nitrate], the residual bioluminescent signal amounted to 102 ± 1.7% in experiment [1] (setting [3]); 112 ± 8.2% in experiment [1] (setting [4]); 42.9 ± 4.4% in experiment [1] (setting [5]); 69.9 ± 14% in experiment [1] (setting [6]); 30.2 ± 3.3% in experiment [1] (setting [7]); 5.96 ± 0.97% in experiment [1] (setting [8]).
Turning to `O=[N+]([O-])[O-].O=[N+]([O-])[O-].[Cd+2]` [cadmium nitrate], the residual bioluminescent signal in experiment [2] (setting [9]) came to 93.8 ± 1.4%; in experiment [2] (setting [10]) it was 98.2 ± 1.1%; in experiment [2] (setting [11]), 74.64 ± 0.51%; in experiment [2] (setting [12]) it was 62.1 ± 7.8%; in experiment [2] (setting [13]), 84.1 ± 2.6%; in experiment [2] (setting [14]), 22.1 ± 1.6%. For the same compound, the residual bioluminescent signal in experiment [1] (setting [3]) came to 100 ± 15%; in experiment [1] (setting [4]), 102 ± 9.5%; in experiment [1] (setting [5]) it was 11.8 ± 0.97%; in experiment [1] (setting [6]), 45.6 ± 6.1%; in experiment [1] (setting [7]), 1.41 ± 0.32%; in experiment [1] (setting [8]), 12.2 ± 3.1%.
As to `O=[N+]([O-])[O-].[Na+]` [sodium nitrate], the residual bioluminescent signal in experiment [2] (setting [9]) came out at 89.7 ± 1.5%; in experiment [2] (setting [10]), 96.7 ± 2.3%; in experiment [2] (setting [11]), 91.8 ± 4.2%; in experiment [2] (setting [12]), 93.2 ± 3.3%; in experiment [2] (setting [13]), 102 ± 2.5%; in experiment [2] (setting [14]), 94.1 ± 2.8%. Also, the residual bioluminescent signal was 93.9 ± 5.2% in experiment [1] (setting [3]); 101 ± 3.4% in experiment [1] (setting [4]); 96.7 ± 2.8% in experiment [1] (setting [5]); 97.6 ± 5.2% in experiment [1] (setting [6]); 109 ± 7.3% in experiment [1] (setting [7]); 107 ± 2.8% in experiment [1] (setting [8]).
Turning to `O=[N+]([O-])[O-].O=[N+]([O-])[O-].[Zn+2]` [zinc nitrate], the residual bioluminescent signal in experiment [1] (setting [3]) turned out to be 86 ± 1.9%; in experiment [1] (setting [4]) it was 96.8 ± 8.7%; in experiment [1] (setting [5]), 11.8 ± 2.2%; in experiment [1] (setting [6]), 85.7 ± 3.5%; in experiment [1] (setting [7]) it was 1.13 ± 0.12%; in experiment [1] (setting [8]) it was 14.9 ± 12%.
As to `O=[N+]([O-])[O-].O=[N+]([O-])[O-].O=[N+]([O-])[O-].[Al+3]` [aluminium nitrate], the residual bioluminescent signal in experiment [2] (setting [9]) amounted to 95.9 ± 2.5%; in experiment [2] (setting [10]) it was 100 ± 2.5%; in experiment [2] (setting [11]), 68.7 ± 3.2%; in experiment [2] (setting [12]) it was 89.9 ± 5.7%; in experiment [2] (setting [13]) it was 107 ± 1.8%; in experiment [2] (setting [14]) it was 103 ± 4.9%. Also, the residual bioluminescent signal in experiment [1] (setting [3]) is 85.7 ± 7.3%; in experiment [1] (setting [4]) it was 91.1 ± 1%; in experiment [1] (setting [5]) it was 7.39 ± 0.84%; in experiment [1] (setting [6]), 90.2 ± 1.4%; in experiment [1] (setting [7]) it was 103 ± 2.5%; in experiment [1] (setting [8]), 94.2 ± 6.2%.
`O=[N+]([O-])[O-].[K+]` [potassium nitrate]: the residual bioluminescent signal was 110 ± 7.7% in experiment [1] (setting [3]); 101 ± 7.9% in experiment [1] (setting [4]); 104 ± 1.4% in experiment [1] (setting [5]); 108 ± 11% in experiment [1] (setting [6]); 109 ± 5.3% in experiment [1] (setting [7]); 102 ± 3.8% in experiment [1] (setting [8]).
Take `O=[N+]([O-])[O-].O=[N+]([O-])[O-].[Ca+2]` [calcium nitrate]: the residual bioluminescent signal stood at 97.1 ± 2.3% in experiment [2] (setting [9]); 96.46 ± 0.94% in experiment [2] (setting [10]); 102 ± 5.5% in experiment [2] (setting [11]); 97.6 ± 4.1% in experiment [2] (setting [12]); 109 ± 3.1% in experiment [2] (setting [13]); 92.6 ± 4.6% in experiment [2] (setting [14]). Besides, the residual bioluminescent signal in experiment [1] (setting [3]) was found to be 83 ± 5.8%; in experiment [1] (setting [4]), 79.9 ± 9.1%; in experiment [1] (setting [5]), 92.3 ± 4.3%; in experiment [1] (setting [6]), 86.7 ± 4.6%; in experiment [1] (setting [7]) it was 106 ± 6.2%; in experiment [1] (setting [8]), 19.5 ± 7.2%.
Take `O=[N+]([O-])[O-].[Li+]` [lithium nitrate]: the residual bioluminescent signal in experiment [1] (setting [3]) was determined as 88.6 ± 6.9%; in experiment [1] (setting [4]), 87.4 ± 5.8%; in experiment [1] (setting [5]), 94.2 ± 14%; in experiment [1] (setting [6]), 86.8 ± 1.4%; in experiment [1] (setting [7]) it was 97.7 ± 6.4%; in experiment [1] (setting [8]), 88.5 ± 5.5%.
As for `O=[N+]([O-])[O-].O=[N+]([O-])[O-].[Cu+2]` [copper(II) nitrate], the residual bioluminescent signal in experiment [1] (setting [3]) turned out to be 99.3 ± 10%; in experiment [1] (setting [4]), 104 ± 6.5%; in experiment [1] (setting [5]), 0.774 ± 0.61%; in experiment [1] (setting [6]) it was 0.583 ± 0.34%; in experiment [1] (setting [7]), 0.774 ± 0.24%; in experiment [1] (setting [8]) it was 0.897 ± 0.62%.
With `O=[N+]([O-])[O-].[Ag+]` [silver nitrate], the residual bioluminescent signal in experiment [2] (setting [10]) was found to be 28 ± 4.6%; in experiment [2] (setting [12]) it was 1.98 ± 0.46%; in experiment [2] (setting [14]), 2.05 ± 0.58%.
Regarding `O=[N+]([O-])[O-].O=[N+]([O-])[O-].O=[N+]([O-])[O-].[Ga+3]` [gallium(III) nitrate], the residual bioluminescent signal is 96.1 ± 2.9% in experiment [2] (setting [9]); 99.5 ± 2.3% in experiment [2] (setting [10]); 70.9 ± 6.9% in experiment [2] (setting [11]); 83 ± 7.1% in experiment [2] (setting [12]); 8.8 ± 1.5% in experiment [2] (setting [13]); 0.649 ± 0.57% in experiment [2] (setting [14]). Further, the residual bioluminescent signal in experiment [1] (setting [3]) is 105 ± 12%; in experiment [1] (setting [4]), 98.9 ± 6%; in experiment [1] (setting [5]) it was 10.6 ± 0.8%; in experiment [1] (setting [6]) it was 112 ± 11%; in experiment [1] (setting [7]) it was 3.03 ± 1.8%; in experiment [1] (setting [8]) it was 1.92 ± 1.4%.
`[Cl][Sn][Cl]` [tin(II) chloride]: the residual bioluminescent signal is 103 ± 4.7% in experiment [1] (setting [3]); 96.3 ± 7.4% in experiment [1] (setting [4]); 103 ± 11% in experiment [1] (setting [5]); 95.3 ± 12% in experiment [1] (setting [6]); 92.9 ± 2.4% in experiment [1] (setting [7]); 11.3 ± 2.3% in experiment [1] (setting [8]).
`O=[N+]([O-])[O-].O=[N+]([O-])[O-].[Ni+2]` [nickel(II) nitrate]: the residual bioluminescent signal is 82.5 ± 12% in experiment [1] (setting [3]); 99.08 ± 0.95% in experiment [1] (setting [4]); 57.9 ± 4.5% in experiment [1] (setting [5]); 79.3 ± 3.2% in experiment [1] (setting [6]); 22.4 ± 2.8% in experiment [1] (setting [7]); 52.7 ± 11% in experiment [1] (setting [8]).
